This is part of a sample that, as a whole, favours compounds with a hit. Of some 83,000 tested, about 20% had one in any assay.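 Single-concentration screen, 48 h exposure, 96-well plates. Endpoint: percent growth. Below 10 = active.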 Activity calls are given as the source filed them.
Key:
Test in all cases: NCI-60 one-dose screen, 48 h (100 = growth as untreated, 0 = no growth, -100 = all killed)
Conditions in all cases: 10 µM unless noted
SK-MEL-2 melanoma = test system: SK-MEL-2 melanoma
EKVX NSCLC = test system: EKVX NSCLC
SN12C renal = test system: SN12C renal
UO-31 renal = test system: UO-31 renal
TK-10 renal = test system: TK-10 renal
ACHN renal = test system: ACHN renal
CCRF-CEM leukemia = test system: CCRF-CEM leukemia
MOLT-4 leukemia = test system: MOLT-4 leukemia
SR leukemia = test system: SR leukemia
RPMI-8226 leukemia = test system: RPMI-8226 leukemia
OVCAR-8 ovarian = test system: OVCAR-8 ovarian
OVCAR-5 ovarian = test system: OVCAR-5 ovarian
OVCAR-4 ovarian = test system: OVCAR-4 ovarian
SK-OV-3 ovarian = test system: SK-OV-3 ovarian
IGROV1 ovarian = test system: IGROV1 ovarian
OVCAR-3 ovarian = test system: OVCAR-3 ovarian
HS 578T breast = test system: HS 578T breast
NCI/ADR-RES ovarian = test system: NCI/ADR-RES ovarian
A498 renal = test system: A498 renal

Measured: growth

COc1ccc(NC(=O)c2ccc(/C=C/C(=O)c3ncc[nH]3)cc2)cc1
inactive: SK-MEL-2 melanoma 97.6% | EKVX NSCLC 79.8% | SN12C renal 70.8% | UO-31 renal 48.4% | TK-10 renal 88.8% | ACHN renal 86.3% | CCRF-CEM leukemia 29.1% | MOLT-4 leukemia 62.4% | SR leukemia 13.4% | RPMI-8226 leukemia 16.7% | OVCAR-8 ovarian 64.7% | OVCAR-5 ovarian 107% | OVCAR-4 ovarian 82.5% | SK-OV-3 ovarian 96.9% | IGROV1 ovarian 78% | OVCAR-3 ovarian 31.1% | HS 578T breast 94.7% | NCI/ADR-RES ovarian 77.4%

NC(CSC(c1ccccc1)(c1ccccc1)c1ccc(Cl)cc1)C(=O)O (configuration not stated)
inactive: EKVX NSCLC 27.1% | SN12C renal 27.5% | UO-31 renal 65% | TK-10 renal 64.8% | ACHN renal 53% | OVCAR-5 ovarian 12.2% | OVCAR-4 ovarian 63.2% | SK-OV-3 ovarian 17.2%
active: SK-MEL-2 melanoma -9.63% | CCRF-CEM leukemia 3.48% | MOLT-4 leukemia 6.35% | SR leukemia -24.5% | OVCAR-8 ovarian -15.9% | OVCAR-3 ovarian -41.4% | HS 578T breast -36.2% | NCI/ADR-RES ovarian -20.5%

CC(=O)c1cc2c(N)c(C(=O)Nc3cccc(F)c3C)sc2nc1C
inactive: SK-MEL-2 melanoma 68.5% | EKVX NSCLC 95.7% | SN12C renal 95.1% | UO-31 renal 91.2% | TK-10 renal 100% | ACHN renal 89.4% | A498 renal 43% | CCRF-CEM leukemia 86.7% | SR leukemia 63.9% | RPMI-8226 leukemia 86% | OVCAR-8 ovarian 79.6% | OVCAR-5 ovarian 110% | OVCAR-4 ovarian 79.8% | SK-OV-3 ovarian 53.8% | IGROV1 ovarian 94.3% | OVCAR-3 ovarian 108% | HS 578T breast 80.1% | NCI/ADR-RES ovarian 91.5%

OC(COc1cccc2ccccc12)CN1CCN(c2ccccc2Cl)CC1 (configuration not stated)
inactive: SK-MEL-2 melanoma 44.6% | EKVX NSCLC 102% | SN12C renal 105% | UO-31 renal 85.1% | TK-10 renal 100% | ACHN renal 102% | A498 renal 90% | MOLT-4 leukemia 107% | SR leukemia 78.3% | OVCAR-8 ovarian 98.4% | OVCAR-5 ovarian 85.3% | OVCAR-4 ovarian 92.7% | SK-OV-3 ovarian 89.2% | IGROV1 ovarian 117% | OVCAR-3 ovarian 101% | HS 578T breast 107% | NCI/ADR-RES ovarian 89.4%

COc1ccc(-c2cc(-c3ccc(Nc4ccnc5cc(Cl)ccc45)cc3)nc(N3CCOCC3)n2)cc1
inactive: SK-MEL-2 melanoma 90.3% | EKVX NSCLC 90.4% | SN12C renal 49.2% | UO-31 renal 87.8% | ACHN renal 80.7% | A498 renal 86.6% | MOLT-4 leukemia 23.9% | OVCAR-8 ovarian 15.3% | OVCAR-5 ovarian 135% | SK-OV-3 ovarian 101% | IGROV1 ovarian 103% | NCI/ADR-RES ovarian 20.8%
active: TK-10 renal 9.38% | CCRF-CEM leukemia 3.53% | SR leukemia -18% | RPMI-8226 leukemia -1.81% | OVCAR-4 ovarian -52.1% | OVCAR-3 ovarian 2.68%

FC(F)(F)Oc1ccc2nc3nc4ccc[nH]c4cc3c2c1
inactive: SK-MEL-2 melanoma 98% | EKVX NSCLC 62.8% | SN12C renal 87.5% | UO-31 renal 61.8% | TK-10 renal 64.7% | ACHN renal 56.4% | CCRF-CEM leukemia 75.7% | MOLT-4 leukemia 68.9% | SR leukemia 43.9% | RPMI-8226 leukemia 71.7% | OVCAR-8 ovarian 69.9% | OVCAR-4 ovarian 31.5% | SK-OV-3 ovarian 63.8% | IGROV1 ovarian 74.6% | HS 578T breast 56.7% | NCI/ADR-RES ovarian 85.8%

Oc1ccc(N=Cc2ccccc2O)cc1
inactive: SK-MEL-2 melanoma 141% | EKVX NSCLC 103% | SN12C renal 102% | UO-31 renal 77.3% | TK-10 renal 101% | ACHN renal 88.3% | A498 renal 112% | CCRF-CEM leukemia 79.5% | MOLT-4 leukemia 89.6% | SR leukemia 83.7% | OVCAR-8 ovarian 83.6% | OVCAR-4 ovarian 89.3% | SK-OV-3 ovarian 98.5% | IGROV1 ovarian 90.2% | OVCAR-3 ovarian 90.6% | HS 578T breast 112% | NCI/ADR-RES ovarian 98.2%

CC(=O)OCCC/C(=C/c1cc2ccccc2c2ccccc12)[N+](=O)[O-]
inactive: SK-OV-3 ovarian 44.7%
active: SK-MEL-2 melanoma -80.8% | EKVX NSCLC -31.7% | SN12C renal -88.9% | UO-31 renal -97% | TK-10 renal -72.2% | ACHN renal -91.7% | A498 renal -80.1% | CCRF-CEM leukemia -36.1% | MOLT-4 leukemia -28.7% | SR leukemia -45.8% | OVCAR-8 ovarian -100% | OVCAR-5 ovarian -95.1% | OVCAR-4 ovarian 0.455% | OVCAR-3 ovarian -99.1% | HS 578T breast -46.2% | NCI/ADR-RES ovarian -29.4%

COc1cc(-c2nn(-c3ccc(Br)cc3)cc2C(=O)O)ccc1O
inactive: SK-MEL-2 melanoma 83.1% | EKVX NSCLC 87.2% | SN12C renal 109% | UO-31 renal 82.4% | TK-10 renal 125% | ACHN renal 112% | A498 renal 107% | CCRF-CEM leukemia 90.1% | MOLT-4 leukemia 78.7% | SR leukemia 84.1% | RPMI-8226 leukemia 95.7% | OVCAR-8 ovarian 105% | OVCAR-5 ovarian 122% | OVCAR-4 ovarian 101% | SK-OV-3 ovarian 100% | IGROV1 ovarian 91.2% | OVCAR-3 ovarian 101% | NCI/ADR-RES ovarian 104%

COc1ccc(C(=S)N2CCN(c3cccc(Cl)c3)CC2)cc1
inactive: SK-MEL-2 melanoma 80.4% | EKVX NSCLC 93.2% | SN12C renal 103% | UO-31 renal 83.2% | TK-10 renal 94% | ACHN renal 109% | A498 renal 106% | MOLT-4 leukemia 108% | SR leukemia 90.6% | OVCAR-8 ovarian 100% | OVCAR-5 ovarian 98.5% | OVCAR-4 ovarian 99.1% | SK-OV-3 ovarian 107% | IGROV1 ovarian 104% | OVCAR-3 ovarian 112% | HS 578T breast 118% | NCI/ADR-RES ovarian 104%

C=C(C)C(=O)Nc1ccc(NC(C)C)cc1
inactive: SK-MEL-2 melanoma 53.5% | EKVX NSCLC 115% | SN12C renal 121% | UO-31 renal 100% | TK-10 renal 138% | ACHN renal 125% | A498 renal 101% | MOLT-4 leukemia 128% | SR leukemia 96.6% | OVCAR-8 ovarian 93.5% | OVCAR-5 ovarian 117% | OVCAR-4 ovarian 111% | SK-OV-3 ovarian 109% | IGROV1 ovarian 120% | OVCAR-3 ovarian 121% | HS 578T breast 141% | NCI/ADR-RES ovarian 112%

O=c1ccccc(-c2ccc(-c3ccco3)cc2)c1O
active: UO-31 renal -12.2% | ACHN renal 9.23% | CCRF-CEM leukemia 5.03% | MOLT-4 leukemia 7.73% | RPMI-8226 leukemia 8.75%
inactive: SK-MEL-2 melanoma 19.9% | EKVX NSCLC 11.8% | SN12C renal 11.3% | TK-10 renal 33.5% | A498 renal 39% | OVCAR-8 ovarian 12.7% | OVCAR-5 ovarian 54.9% | OVCAR-4 ovarian 23.7% | SK-OV-3 ovarian 18.2% | IGROV1 ovarian 12.9% | OVCAR-3 ovarian 28.8% | HS 578T breast 59.3% | NCI/ADR-RES ovarian 12%

From PubChem BioAssay (NCI)
